Reference: PubChem BioAssay (NCI)
The panel holds about 83,000 compounds, 20% with a hit somewhere; the sample as a whole holds those more often.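 Values shown are percent growth following 48 h exposure of cells in 96-well plates to a single concentration of compound; below 10 was considered active.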 Unmarked numbers belong to inactive results. The source made the active and inactive calls.

Tests used:
Test in all cases: NCI-60 one-dose screen, 48 h (100 = growth as untreated, 0 = no growth, -100 = all killed)
Conditions in all cases: 10 µM unless noted
NCI-H23 lung = system: NCI-H23 lung
NCI-H226 lung = system: NCI-H226 lung
NCI-H322M lung = system: NCI-H322M lung
HOP-62 NSCLC = system: HOP-62 NSCLC
NCI-H460 lung = system: NCI-H460 lung
HOP-92 NSCLC = system: HOP-92 NSCLC
NCI-H522 lung = system: NCI-H522 lung
A549/ATCC NSCLC = system: A549/ATCC NSCLC
786-0 renal = system: 786-0 renal
COLO 205 colon = system: COLO 205 colon

Structure (SMILES)	growth (NCI-H23 lung)	growth (NCI-H226 lung)	growth (NCI-H322M lung)	growth (HOP-62 NSCLC)	growth (NCI-H460 lung)	growth (HOP-92 NSCLC)	growth (NCI-H522 lung)	growth (A549/ATCC NSCLC)	growth (786-0 renal)	growth (COLO 205 colon)
IP(CCCCCCCCCCSc1n(Cc2ccc3ccccc3c2)c(-c2ccccc2)c(-c2ccccc2)[n+]1Cc1ccc2ccccc2c1)(c1ccccc1)(c1ccccc1)c1ccccc1	-66.2% (active)	-55.2% (active)	-68.4% (active)	-59.1% (active)	-63.4% (active)	-77.8% (active)	-61.8% (active)	-55% (active)	-56.2% (active)	-55.2% (active)
CC1(C)CC[C@]2(C(=O)N3CCCN(CC#N)CC3)CC[C@]3(C)C(=CC[C@@H]4[C@@]5(C)CC[C@H](O)C(C)(C)[C@@H]5CC[C@]43C)[C@H]2C1	55.6%	71.1%	94.9%	70.8%	16.8%	19.3%	67.5%	39.1%	68.6%	-15.5% (active)
c1ccc(-c2n(Cc3ccc4ccccc4c3)c3c4ccccc4c4ccccc4c3[n+]2Cc2ccc3ccccc3c2)cc1	-79.9% (active)	-74% (active)	-80.1% (active)	-69.2% (active)	-62.9% (active)	-77% (active)	-74.9% (active)	-69.2% (active)	-67% (active)	-59.5% (active)
C=CCn1c(SCC(=O)c2ccc(OC)cc2)nnc1-c1ccc(OC)cc1	97.6%	87.1%	97.4%	102%	102%	88.9%	99%	99.2%	99.4%	98.8%
N=c1c2cc(-c3ccccc3)oc2ncn1/N=C/c1ccccc1	98.1%	98.9%	94.5%	87.4%	57.6%	92%	42.1%	71.2%	78.6%	88.1%
Cn1c2ccccc2c2c3c(c4c5ccc(Br)cc5oc4c21)C(=O)N(O)C3=O	80%	70.9%	96.8%	59.8%	42.3%	81.6%	48.7%	85.6%	89.8%	86.7%
CCOC(=O)c1c(NC(=O)c2ccc(C(C)(C)C)cc2)sc2cc(OCCN3CCCCC3)ccc12	88.6%	101%	83.1%	91.1%	13.9%	66.1%	96.8%	77%	75.5%	25.6%
C=C(C)[C@@H]1CC[C@]2(C)[C@H](CC=C3[C@@H]4CC(C)(C)CC[C@]4(C(=O)NCC#CCN4CCN(C)CC4)CC[C@]32C)[C@@]1(C)CCC#N	79.4%	86.7%	85.8%	81.3%	10.7%	13%	78.3%	52.9%	52.3%	86.6%
O=C(O)CNS(=O)(=O)c1ccc(Oc2ccc(S(=O)(=O)NCC(=O)O)cc2)cc1	101%	107%	101%	91.9%	101%	103%	94.7%	101%	100%	109%
Nc1nc(-c2cccc([N+](=O)[O-])c2)c(N=Nc2ccccc2Cl)s1	60.8%	70.4%	86.3%	56.1%	41%	31.8%	60.1%	51.8%	52.6%	93.1%
O=C(CCCCCCN1CC(=O)N2[C@@H](c3ccccc3)c3[nH]c4ccccc4c3C[C@H]2C1=O)NO	70.9%	105%	72.4%	58.5%	54.2%	57.9%	35%	95.9%	93.3%	58.8%
C/C(=C(/c1ccc(O)cc1)c1ccc(OCCN2CCCC2)cc1)c1ccc(Cl)cc1	46.8%	72.3%	53.8%	63.1%	-1.6% (active)	50.3%	61.1%	47.6%	45.7%	-86.6% (active)
C/C(Cc1ccc(Cl)cc1)=C(/c1ccccc1)c1ccc(OCCN)cc1	98.2%	91.4%	99.8%	108%	104%	91.6%	96.1%	99.1%	106%	103%
COc1cc2cc(Oc3ccc(NC(=O)Nc4cc(C(F)(F)F)cc(C(F)(F)F)c4)cc3)c(C)nc2cc1OCCN(C)C	104%	98.6%	109%	101%	107%	127%	102%	104%	106%	115%
Cc1cc(=O)n2nc(-c3c[nH]c4ccccc34)sc2n1	92.6%	98.6%	93.4%	101%	100%	98.4%	90.4%	96.3%	106%	102%
COc1ccc2c(ccn2C(=O)N2c3ccccc3Sc3ccccc32)c1	40.3%	51.6%	52.6%	35.3%	14.2%	25.4%	-26.8% (active)	43.8%	50.1%	-33.3% (active)
O=C(Nc1cccc(Cl)c1)Nc1nc2ccc([N+](=O)[O-])cc2s1	-20.9% (active)	-7.2% (active)	8.75% (active)	-1.84% (active)	2.75% (active)	-11.9% (active)	2.99% (active)	10%	8.65% (active)	-54.2% (active)
COc1cc2c3c(n(CCCNCC4CC4)c(=O)c2cc1OC)-c1cc2c(cc1C3=O)OCO2	-52.6% (active)	61.9%	66.9%	-85.8% (active)	-58.7% (active)	90.8%	-66.1% (active)	-85.1% (active)	-98.2% (active)	38%
CCCCCCCCNC(=O)c1ccc(Cn2c(CCCC)nc3c(N)nc4ccccc4c32)cc1	38.8%	87.7%	85.3%	75.5%	3.61% (active)	26.2%	-50.4% (active)	57.7%	-78.3% (active)	-8.18% (active)
CCN1C(=O)N(CC)C2SC(N/N=C/c3cccs3)=NC21 (stereo not given)	25.8%	36%	46.6%	32%	3.74% (active)	-7.41% (active)	-47.9% (active)	20.3%	17.9%	-63% (active)
CCCC(=O)NC(c1cccnc1)c1cc(C(C)=O)c2cccnc2c1O (stereo not given)	48.6%	25%	26.9%	26.2%	12.1%	43.3%	18.6%	18.9%	32.2%	15.6%
CCN1CCN(Cc2ccc(C(=O)Nc3nc4ccc(Oc5ccnc(C(=O)NC)c5)cc4s3)cc2C(F)(F)F)CC1	42%	76.3%	66.1%	63.9%	26.2%	37.4%	58.9%	60.1%	39.5%	-43% (active)
